# Source: PubChem BioAssay
# Inconclusive results are not listed. Values without a mark were called inactive.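 The calls were made as follows, unless noted: active = cell viability at or below a set limit in both duplicate runs, the limit being the all-compound median minus 4 SD (cut at about 23% in these data, passing the limit was not always enough); inconclusive = no clear call, values can overlap the other calls; inactive = the rest.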
# Assay: viability of HCT116 without oncogenic beta-catenin – human colon tumor cells, pilot screen (AID 823);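 also: 0% = wells killed by 20 µM Hyamine and 100% = untreated DMSO cell wells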
# Details: HCT116 beta-catenin knockout viability, CellTiter-Glo, 60 h; at 10 µM; stronger effect = lower value
row,Structure (SMILES),viability [%]
1,Cc1ccc(NC(=O)c2cc(-c3ccc(C)o3)nc3ccccc23)nc1,78.6
2,CCc1cccc(NC(=O)Cn2cc3c(n2)CCCC3)c1,96.6
3,CCN(CC)C(=O)C1CCCN(c2ncnc3c2cnn3-c2ccc(Cl)cc2)C1 (stereo not given),66
4,Cc1cccc(NC(=O)CS(=O)(=O)c2cn(C)c3ccccc23)c1,97.1
5,O=C(CN1C(=O)c2ccccc2S1(=O)=O)NCc1ccccc1Cl,102
6,Cn1cnc2cc(NC(=O)c3ccc(Cl)cc3)ccc21,94.5
7,COC(=O)c1cn(NC(=O)C2CCCO2)c(=O)c2ccccc12 (stereo not given),91.2
8,O=C(c1ccc(Cl)s1)N1CCN(c2nc3ccccc3s2)CC1,81
9,O=C(Nc1ccc(N2C(=O)C3C4C=CC(C4)C3C2=O)cc1)Nc1nncs1 (stereo not given),97.6
10,CNC(=O)c1ccccc1NC(=O)c1c(O)c2c([nH]c1=O)CCCC2,88.9
11,COc1ccccc1CNC(=O)CCn1c(=O)[nH]c2ccsc2c1=O,101
12,Cc1ccc(-c2nc3cc(NC(=O)C(C)C)ccc3o2)cc1,82.6
13,COc1ccccc1N1CCN(C(=O)c2cc(C3CC3)on2)CC1,98.5
14,CCCCN(C(=O)c1ccc(Cl)cc1)C1CC2CCC(C1)N2C (stereo not given),85.3
15,COc1ccc(OC)c2[nH]c(=O)c(CCNC(=O)C(C)C)cc12,108
16,COc1ccccc1S(=O)(=O)Cc1ccc(C(=O)N2CCN(c3ccccn3)CC2)o1,92.8
17,CCC(=O)c1cc(F)c(N2CCN(C(=O)c3ccco3)CC2)cc1C,97.9
18,CC(C)Cc1nnc(NS(=O)(=O)c2ccc(Cl)cc2)s1,99.2
19,COc1ccc(N2C(=O)CCC(C(=O)N3CCCCC3)C2c2ccc(OC)c(OC)c2)cc1 (stereo not given),105
20,Cc1c(C#N)c2ccccc2n1CC(=O)N1CCc2ccccc2C1,92.9

row,Structure (SMILES),viability [%]
1,COCCCNC(=O)c1ccc(CS(=O)(=O)c2ccc(OC)cc2)o1,98.6
2,CCCCSc1nc2c(cnn2-c2ccc(F)cc2)c(=O)[nH]1,104
3,COc1ccc2[nH]c(C)c(CCN3C(=O)OC(C)(C)C3(C)O)c2c1 (stereo not given),107
4,CCCCOCCCNC(=O)COc1ccccc1,94.5
5,c1ccc(-c2cn3cccnc3n2)cc1,110
6,CCCCn1c(SCC(=O)OCC)nc2c1c(=O)[nH]c(=O)n2C,94.4
7,O=C(CCn1c(=O)oc2ccccc21)NCc1ccco1,102
8,CN(C)C(=O)N1CCN(C(=O)c2ccco2)CC1,102
9,CC(=O)C1=C(C)Nc2ncnn2C1c1cccc(OCc2ccccc2)c1 (stereo not given),92.4
10,CC1Cc2nc(SCC(=O)N3CCCc4ccccc43)n(C)c(=O)c2S1 (stereo not given),76.1
11,CCOC(=O)N1CCN(C(=O)c2ccc3nc4ccsc4c(=O)n3c2)CC1,101
12,CC(C)(C)SCCNC(=O)CN1C(=O)c2ccccc2S1(=O)=O,103
13,COc1cccc(-c2nnc(NC(C)=O)o2)c1,101
14,CCCCc1cc(=O)oc2cc(OCC(=O)N(CC)CC)c(Cl)cc12,93.5
15,CCOC(=O)CCc1c(C)nc2cc(-c3ccc(F)cc3)[nH]n2c1=O,95.8
16,CN(Cc1ccccc1)S(=O)(=O)c1ccc(S(=O)(=O)N2CCN(CCC#N)CC2)cc1,96.9
17,Cc1ccc(-n2c3c(cc(C(=O)NCCCN4CCOCC4)c2=O)C(=O)CC(C)(C)C3)cc1,101
18,COc1cc2c(cc1OC)C(c1ccc(C)o1)CC(=O)N2 (stereo not given),80
19,O=C(Nc1ccc2c(c1)OCO2)c1ccc(CN2CCOCC2)cc1,71.3
20,CC1Cn2c(nnc2-c2ccc(F)cc2)S1 (stereo not given),112

# Assay: viability of PTEN-null HCT116 cells – cell-based, HCT116 clonal line, CellTiter-Glo, pilot screen (AID 824;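 active = viability at or below 27.92% in each of two runs, the all-compound median minus 4 SD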;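 also: 0% = 20 µM Hyamine control and 100% = vehicle cell control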)
# Details: HCT116 PTEN-deleted viability, 60 h, at 10 µM, stronger effect = lower value
row,Structure (SMILES),viability [%]
1,Cc1ccc(NC(=O)c2cc(-c3ccc(C)o3)nc3ccccc23)nc1,84.2
2,CCc1cccc(NC(=O)Cn2cc3c(n2)CCCC3)c1,97.2
3,CCN(CC)C(=O)C1CCCN(c2ncnc3c2cnn3-c2ccc(Cl)cc2)C1 (stereo not given),69.7
4,Cc1cccc(NC(=O)CS(=O)(=O)c2cn(C)c3ccccc23)c1,92.6
5,O=C(CN1C(=O)c2ccccc2S1(=O)=O)NCc1ccccc1Cl,100
6,Cn1cnc2cc(NC(=O)c3ccc(Cl)cc3)ccc21,96.5
7,COC(=O)c1cn(NC(=O)C2CCCO2)c(=O)c2ccccc12 (stereo not given),98.8
8,O=C(c1ccc(Cl)s1)N1CCN(c2nc3ccccc3s2)CC1,83.7
9,O=C(Nc1ccc(N2C(=O)C3C4C=CC(C4)C3C2=O)cc1)Nc1nncs1 (stereo not given),95.3
10,CNC(=O)c1ccccc1NC(=O)c1c(O)c2c([nH]c1=O)CCCC2,94.5
11,COc1ccccc1CNC(=O)CCn1c(=O)[nH]c2ccsc2c1=O,99.4
12,Cc1ccc(-c2nc3cc(NC(=O)C(C)C)ccc3o2)cc1,73.5
13,COc1ccccc1N1CCN(C(=O)c2cc(C3CC3)on2)CC1,103
14,CCCCN(C(=O)c1ccc(Cl)cc1)C1CC2CCC(C1)N2C (stereo not given),89.3
15,COc1ccc(OC)c2[nH]c(=O)c(CCNC(=O)C(C)C)cc12,103
16,COc1ccccc1S(=O)(=O)Cc1ccc(C(=O)N2CCN(c3ccccn3)CC2)o1,85.1
17,CCC(=O)c1cc(F)c(N2CCN(C(=O)c3ccco3)CC2)cc1C,88.3
18,CC(C)Cc1nnc(NS(=O)(=O)c2ccc(Cl)cc2)s1,96.7
19,COc1ccc(N2C(=O)CCC(C(=O)N3CCCCC3)C2c2ccc(OC)c(OC)c2)cc1 (stereo not given),98.2
20,Cc1c(C#N)c2ccccc2n1CC(=O)N1CCc2ccccc2C1,92.7

row,Structure (SMILES),viability [%]
1,COCCCNC(=O)c1ccc(CS(=O)(=O)c2ccc(OC)cc2)o1,91
2,CCCCSc1nc2c(cnn2-c2ccc(F)cc2)c(=O)[nH]1,93.7
3,COc1ccc2[nH]c(C)c(CCN3C(=O)OC(C)(C)C3(C)O)c2c1 (stereo not given),96.4
4,CCCCOCCCNC(=O)COc1ccccc1,97.5
5,c1ccc(-c2cn3cccnc3n2)cc1,100
6,CCCCn1c(SCC(=O)OCC)nc2c1c(=O)[nH]c(=O)n2C,91.6
7,O=C(CCn1c(=O)oc2ccccc21)NCc1ccco1,99.4
8,CN(C)C(=O)N1CCN(C(=O)c2ccco2)CC1,99.5
9,CC(=O)C1=C(C)Nc2ncnn2C1c1cccc(OCc2ccccc2)c1 (stereo not given),93.5
10,CC1Cc2nc(SCC(=O)N3CCCc4ccccc43)n(C)c(=O)c2S1 (stereo not given),73.4
11,CCOC(=O)N1CCN(C(=O)c2ccc3nc4ccsc4c(=O)n3c2)CC1,101
12,CC(C)(C)SCCNC(=O)CN1C(=O)c2ccccc2S1(=O)=O,99.8
13,COc1cccc(-c2nnc(NC(C)=O)o2)c1,105
14,CCCCc1cc(=O)oc2cc(OCC(=O)N(CC)CC)c(Cl)cc12,89.6
15,CCOC(=O)CCc1c(C)nc2cc(-c3ccc(F)cc3)[nH]n2c1=O,95.1
16,CN(Cc1ccccc1)S(=O)(=O)c1ccc(S(=O)(=O)N2CCN(CCC#N)CC2)cc1,92.3
17,Cc1ccc(-n2c3c(cc(C(=O)NCCCN4CCOCC4)c2=O)C(=O)CC(C)(C)C3)cc1,104
18,COc1cc2c(cc1OC)C(c1ccc(C)o1)CC(=O)N2 (stereo not given),78.2
19,O=C(Nc1ccc2c(c1)OCO2)c1ccc(CN2CCOCC2)cc1,81.5
20,CC1Cn2c(nnc2-c2ccc(F)cc2)S1 (stereo not given),101
